Screening results from PubChem BioAssay.
Shown is part of a subset that was picked to be rich in hits.
Shiga inhibitor – A qHTS for Small Molecule Inhibitors of Shiga Toxin; Vero cells, Shiga toxin protein synthesis inhibition reporter; inhibition, % at 38.7 µM; actives 9.2% (n = 290,000); AID 2315, 2010; in the data active = inhibition mostly above about 28%, no sharp cut-off; inactive = mostly below about 43%; note: 0% is about no effect
AmpC detergent – qHTS Inhibitors of AmpC Beta-Lactamase (assay with detergent) | P00811 | Potency, µM (top dose mostly 114 µM), for the others: at the top dose activity change, negative = inhibition, usual class: inhibitors | actives 0.041% (n = 370,000) | AmpC hydrolysis of nitrocefin, absorbance 480 nm, 0.01% Triton;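 note: potency is the fitted concentration of half-maximal effect; 0% = no-compound wells and -100% = no-enzyme wells; nearly all actives have a fitted effect of over 25% in size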
Target sequence (P00811 whole entry, looked up): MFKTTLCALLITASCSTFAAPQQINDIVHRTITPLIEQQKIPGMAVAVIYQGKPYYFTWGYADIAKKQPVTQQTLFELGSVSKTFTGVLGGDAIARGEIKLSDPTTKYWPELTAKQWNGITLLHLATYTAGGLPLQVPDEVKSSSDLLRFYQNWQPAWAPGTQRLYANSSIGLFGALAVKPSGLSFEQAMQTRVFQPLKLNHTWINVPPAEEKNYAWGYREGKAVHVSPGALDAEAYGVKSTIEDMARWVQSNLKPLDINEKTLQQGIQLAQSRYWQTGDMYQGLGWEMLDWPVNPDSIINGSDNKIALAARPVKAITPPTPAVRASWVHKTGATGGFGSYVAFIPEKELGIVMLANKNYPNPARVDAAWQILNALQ
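20 mM phosphate pH 7.0 + 0.01% (detergent screen) or 0.0001% Triton X-100; 5.3 nM AmpC reagent; cpd preinc 15 min RT; nitrocefin (800 uM stock) to start; A480 q20 s × 4 min; Activity was normalised to no-enzyme and no-compound control wells.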
SARS PLP yeast – qHTS of Yeast-based Assay for SARS-CoV PLP; Potency, µM (series often up to 32.9 µM), for the others: at the top dose activity, positive = growth rescue, most hits filed as activators; AID 485353, 2010; S. cerevisiae expressing SARS-CoV PLpro, growth rescue; actives 0.19% (n = 330,000); calls by dose curve; note: potency is the fitted concentration of half-maximal effect; 0% is about no effect; nearly all actives have a fitted effect of over 55% in size
CHX counter – Cycloheximide Counterscreen for Small Molecule Inhibitors of Shiga Toxin | cell reporter, cycloheximide protein synthesis inhibition counterscreen | max response, % | actives 12% (n = 300,000) | AID 2314, 2010; in the data active = max response mostly above about 13%, no sharp cut-off; inactive = mostly below about 14%; note: read at 38.3 µM for the half of the compounds with a filed dose; 0% is about no effect
AMA1 RON2 block – qHTS for Inhibitors of AMA1-RON; Towards Development of Antimalarial Drug Lead: Primary Screen. AlphaScreen AMA1-biotinylated RON2 peptide binding. Plasmodium falciparum AMA1 (3D7) - RON2 peptide interaction. Potency, µM (top dose mostly 58.2 µM), inactives show top-dose activity change, negative = inhibition, usual class: inhibitors. actives 0.2% (n = 360,000);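 note: potency is the fitted concentration of half-maximal effect; 0% = vehicle wells and -100% = peptide control; nearly all actives have a fitted effect of over 45% in size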
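AMA1 (3D7) with his tag at 25 nM final met compounds first, then biotinylated RON2 peptide at 25 nM; detection used donor plus acceptor beads, 10 µg/mL apiece, read by AlphaScreen after 30 min at room temperature.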
AmpC no deterg – qHTS Inhibitors of AmpC Beta-Lactamase (assay without detergent); Potency, µM (series often up to 57.1 µM), for the others: at the highest dose activity change, negative = inhibition, most hits filed as inhibitors; P00811; actives 0.52% (n = 330,000); AID 485341, 2010; AmpC nitrocefin hydrolysis, absorbance 480 nm, 0.0001% Triton;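 note: potency is the fitted concentration of half-maximal effect; plate controls were no compound for no effect and no enzyme for full effect; nearly all actives have a fitted effect of over 20% in size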
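AmpC (5.3 nM in the dispensed reagent) in 20 mM phosphate pH 7.0 with 0.01% (detergent screen) or 0.0001% Triton X-100 was preincubated with compounds for 15 min at room temperature. Nitrocefin was then added from an 800 uM solution, and hydrolysis was followed at 480 nm.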
The depositor's hits bear a star; ? = inconclusive; nt = not tested or not shown. Unless noted, calls come from the whole dose curve; as a rule, active = well fitted curve in the direction sought with a large enough effect; inconclusive = small, poorly fitted or top-dose-only effect, or another doubt; inactive = no such curve, though single readings can be large; an effect the other way counts as inactive or inconclusive.

SMILES	Shiga inhibitor	AmpC detergent	SARS PLP yeast	CHX counter	AMA1 RON2 block	AmpC no deterg
CC(C)C(=O)Nc1cccc(NC(=S)NC(=O)c2ccccc2Cl)c1	13.7	7.2%	2.9%	25.0*	5.7%	-17.7%
O=C(Nc1cccnc1Cl)c1ccc2c(Cl)c3c(nc2c1)CCC3	43.7	-0.5%	-7.6%	22.7*	-3.8%	12.6%
COc1ccc(-c2nnc(-c3cc4ccccc4oc3=O)o2)cc1	15.4	5.3%	19.7%	10.2	-9.6%	-9.1%
Cc1ccc(-c2nc3ccccc3o2)cc1NC(=S)NC(=O)c1cccs1	97.6*	3.4%	2.8%	32.4*	1.8%	-40.3%
CC/C(=N\NC(=O)c1ccc2c(c1)OCO2)c1ccccc1	46.0*	-8.8%	7.2%	37.4*	65.9%	-39.0%
COc1ccc(-c2coc3cc(OC)cc(OC)c3c2=O)cc1	49.0*	9.2%	-3.1%	34.2*	-6.0%	32.2%
CS(=O)(=O)Cc1ccc(C(=O)NC2CCN(Cc3ccccc3)C2)cc1 (centres undefined)	16.9	-15.0%	5.5%	-3.6	1.7%	-11.7%
NC(=O)c1ccc(C(=O)N/N=C(/Cc2ccccc2)c2ccccc2)cc1	22.3	-12.8%	3.9%	25.9*	28.6%	-8.5%
O=C(NCc1ccc(Cl)cc1)N1CCc2ccccc2C1	30.3	-9.8%	0.5%	29.0*	-7.5%	-6.9%
O=S(=O)(c1ccc(F)cc1)N1CCC(N2CCCC2)CC1	-3.9	?	4.4%	-4.8	-14.3%	-17.9%
COc1ccc(-n2c(O)c(/C=C3\C=Nc4ccccc43)c(=O)[nH]c2=O)cc1	1.7	-13.9%	4.8%	-2.6	4.5%	-26.5%
O=[N+]([O-])c1ccc2oc(/C=C/c3ccc(O)cc3)nc2c1	nt	nt	nt	nt	-3.8%	nt
N#C/C(=C\c1cccnc1)c1nc2c(s1)CCCC2	155.6*	0.1%	-6.1%	44.0*	-2.4%	-12.7%
COc1ccc(-c2csc(C3=C(O)CN(C(C)C)C3=N)n2)cc1OC	39.2	0.3%	-1.7%	15.4	7.1%	-12.9%
CCN(C(=O)/C=C/c1ccc2c(c1)OCO2)c1ccccc1	42.8*	?	14.1%	21.2*	-19.5%	-20.6%
CCOc1ccc(C(=O)NC(=S)Nc2cccnc2)cc1	0.0	2.7%	17.9%	29.8*	2.6%	-10.1%
O=C(CC1SC(=O)N(c2ccccc2)C1=O)Nc1ccccc1 (centres undefined)	51.1*	-3.8%	-16.9%	51.5*	45.7%	-20.5%
Cc1cc(OCC(=O)Nc2cccnc2)c2c(C)c(C)c(=O)oc2c1	13.1	-2.9%	4.9%	-0.7	-11.5%	-4.9%
O=C(Cc1cccs1)Nc1ccccn1	3.1	?	-0.7%	-2.4	29.0%	-17.2%
COc1cc2c(cc1NC(=O)c1cncc(Br)c1)oc1ccccc12	-8.8	4.4%	-3.9%	-1.6	-15.2%	-0.7%
O=C(Cc1cccs1)Nc1nc2c(ccc3ccccc32)s1	86.4*	2.9%	13.6%	34.2*	10.7%	-32.6%
OC[C@@H]1CCCN1Cc1nc(-c2cccs2)no1	51.2*	-5.4%	-0.4%	19.4*	1.2%	0.0%
CCOC(=O)C1CCN(C(=S)Nc2ccc(Cl)cc2C)CC1	-3.6	?	-0.6%	-3.6	?	-1.4%
Oc1ccccc1-c1nc(-c2cccs2)c(-c2cccs2)[nH]1	nt	21.7%	nt	nt	nt	nt
COC(=O)c1c(C)[nH]c(O)c1C=Nc1ccc(C(C)C)cc1	38.6*	0.7%	-24.5%	22.4*	-0.7%	-8.1%
CCOC(=O)c1cnc2cc(-c3ccc(Br)cc3)nn2c1C	84.8	-0.2%	3.9%	21.9*	8.7%	-19.1%
COc1cccc(C(=O)CC(=O)C(=O)Nc2cc(Cl)c(OC)cc2OC)c1	-3.7	-11.1%	-4.4%	-4.1	43.5%	-34.0%
COc1cc2c(cc1OC)C(c1ccc(F)cc1)N(c1ccccc1)C(=O)C2 (centres undefined)	nt	-9.1%	nt	nt	nt	nt
Cc1nc(-c2ccccc2)sc1-c1n[nH]c(=S)n1C	18.7	-2.5%	-4.1%	2.6	79.2%	-16.7%
O=C(O)c1cc(S(=O)(=O)Nc2ccc3c(c2)OCCO3)c(Cl)cc1Cl	137.3*	?	1.4%	73.1*	2.0%	?
